In PubChem BioAssay (NCATS):
Several values for one entry are separate records, joined by “and”; a condition that tells them apart may be missing. Identical values can stand only once. Inconclusive results are not listed. Where a call stands in place of a potency, no number is given. A structure can be active in one record and inactive in another. Activity calls are given as the source filed them. The call rests on the fitted dose curve; in most records, active means well fitted curve in the direction sought with a large enough effect; inconclusive means small, poorly fitted or top-dose-only effect, or another doubt; inactive means no such curve, though single readings can be large; an effect the other way counts as inactive or inconclusive.

Assays:
[1] = target: Glutathione peroxidase 1 (Homo sapiens) (UniProt P07203); assay: Primary qHTS Assay for Inhibitors of Recombinant Selenoprotein Glutathione Peroxidase 1 (GPX1) (AID 1845191); further: nearly all actives have a fitted effect of over 65% in size
How it was run: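 GPX1 10 nM, GR 100 nM, GSH 1 mM, NADPH 0.5 mM, CHP 0.5 mM (final). 30-min cpd preincubation, RT. Ex340/Em450 read t=0, t=15 min.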

[2] = target: Phospholipid hydroperoxide glutathione peroxidase GPX4 (Homo sapiens) (UniProt P36969); assay: Primary qHTS Assay for Inhibitors of Recombinant Selenoprotein Glutathione Peroxidase 4 (GPX4) (AID 1845192); further: nearly all actives have a fitted effect of over 65% in size; further: potency means the concentration at half of the fitted maximal effect; on activity change, negative = inhibition: series mostly up to about 50 µM
How it was run: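 qHTS, GR-coupled: GPX4 200 nM + cpd 30 min RT → GSH 1 mM, NADPH 0.5 mM, GR 100 nM → CHP 0.5 mM start; fluor 340/450 at t0 and t15 min; no-enzyme wells as control.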

[3] = target: Luciferin 4-monooxygenase (Photinus pyralis) (UniProt P08659); assay: Primary firefly luciferase (FLuc) qHTS assay for identification of artifact compounds. (AID 1845220); further: nearly all actives have a fitted effect of over 60% in size; on activity change, negative = inhibition: series mostly up to about 54 µM
How it was run: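 In this counter-screen for luciferase artifacts, test compounds met substrate (10 uM each luciferin and ATP) before 10 nM enzyme started the reaction. Light output was measured 5 min later.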

[4] = Primary fluorescence-based thiol-reactive (MSTI) qHTS assay for identification of artifact compounds. (AID 1845221); further: nearly all actives have a fitted effect of over 65% in size; further: potency means the concentration at half of the fitted maximal effect;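 on activity change, negative = thiol reactive: series mostly up to about 54 µM; thiol-reactive compounds lower the probe fluorescence signal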
How it was run: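 Curve-fitted percent inhibition (4-parameter Hill) derived from fluorescence, Ex 525/Em 598 nm, scaled with Acetyl-MSTI and MSTI; 1 h incubation at room temperature.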

[5] = tested on: Nanoluciferase (engineered Oplophorus gracilirostris luciferase); assay: Primary Nanoluciferase (NLuc) qHTS assay for identification of artifact compounds. (AID 1845222);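 further: NLuc secreted into diluted conditioned medium of S16 cells; series mostly up to about 54 µM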
How it was run: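 Using secreted nanoluciferase in S16 culture medium (0.22 um filtered, 1:55 dilution), compounds were preincubated 15 min at RT. Signal was generated with Nano-Glo reagent (1:100) over 5 min.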

[6] = Primary redox qHTS assay for identification of artifact compounds. (AID 1845223)
How it was run: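 Redox-cycling detection via DTT (250 uM final) oxidation coupled to Amplex Red (25 uM)/HRP (250 mU/mL) in HBSS. 15 min preincubation plus 30 min after DTT, room temperature. Ex/Em 525/598 nm; 4-parameter Hill fit against DMSO and 10 uM DA3003.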

Chain of Glutathione peroxidase 1 (Homo sapiens) (P07203 whole entry, looked up): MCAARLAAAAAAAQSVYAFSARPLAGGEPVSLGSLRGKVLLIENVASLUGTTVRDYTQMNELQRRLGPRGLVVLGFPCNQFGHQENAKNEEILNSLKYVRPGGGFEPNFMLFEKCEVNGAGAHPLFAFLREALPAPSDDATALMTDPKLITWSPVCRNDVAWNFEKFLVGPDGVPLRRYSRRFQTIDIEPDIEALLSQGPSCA
Chain of Phospholipid hydroperoxide glutathione peroxidase GPX4 (Homo sapiens) (P36969 whole entry, looked up): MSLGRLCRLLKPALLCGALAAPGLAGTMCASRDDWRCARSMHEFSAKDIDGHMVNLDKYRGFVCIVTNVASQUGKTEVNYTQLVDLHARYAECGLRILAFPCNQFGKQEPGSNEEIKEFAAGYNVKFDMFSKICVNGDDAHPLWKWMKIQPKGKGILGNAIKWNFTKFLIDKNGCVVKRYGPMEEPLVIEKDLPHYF

SMILES | Potency [1] | Potency [2] | Potency [3] | Potency [4] | Potency [5] | outcome [1] | activity change, negative = inhibition [2] | activity change, negative = inhibition [3] | activity change, negative = thiol reactive [4] | activity, negative = inhibition [5] | Potency [6]
COc1c(C(C)C)c(O)c(O)c2c1C(OC)[C@H]1OC(=O)[C@@]23CCCC(C)(C)[C@H]13 (stereo partly drawn) | inactive | inactive | inactive | 2930 nM (active) | inactive |  |  |  |  |  | 
O=C(NCC1CCN(Cc2cccc(Cl)c2)CC1)[C@@H]1CCCN(c2ncnc3c2nc2n3CCCC2)C1 | inactive | inactive | inactive | inactive | inactive |  |  |  |  |  | 
Cn1ccc(NC(=O)c2cc(Oc3ccc(C(=O)N4CCC4)c(F)c3)c3c(c2)OC(C)(C)C3)n1 | inactive | inactive | inactive | inactive | inactive |  |  |  |  |  | 
COc1cc2c(cc1NS(=O)(=O)c1ccc(Br)cc1C)n(C)c(=O)n2C | inactive | inactive | inactive | inactive | inactive |  |  |  |  |  | 
CCC[C@@]1(CCc2ccccc2)CC(O)=C([C@H](CC)c2cccc(NS(=O)(=O)c3ccc(C(F)(F)F)cn3)c2)C(=O)O1 | inactive | inactive and 6.31 µM (active) | inactive | inactive | inactive |  |  |  |  |  | 
CCc1c[nH]c2ncnc(N3CC[C@](N)(CNC(=O)c4ccc(F)cc4F)C3)c12 | inactive | inactive | inactive | inactive | inactive |  |  |  |  |  | 
CC(=O)NCc1cccc(OC[C@@H](O)CNCCc2ccc(NS(=O)(=O)c3ccccc3)cc2)c1 | inactive | inactive | inactive | inactive | inactive |  |  |  |  |  | 
Cn1ncc(Cl)c1-c1cc(C(=O)N[C@H](CN)Cc2ccc(F)c(F)c2)sc1Cl | inactive | inactive | inactive | inactive | inactive |  |  |  |  |  | 
CCC/C=C/C(=O)O[C@H]1CC(C)(C)CC2[C@@]13[C@H](O)C[C@]1(C)[C@@]2(CCC2[C@@]4(C)CC[C@H](O[C@@H]5O[C@H](C(=O)O)[C@@H](O)[C@H](O[C@@H]6O[C@H](CO)[C@H](O)[C@H](O)[C@H]6O[C@@H]6O[C@@H](C)[C@H](O)[C@@H](O)[C@H]6O[C@@H]6OC[C@](O)(CO)[C@H]6O)[C@H]5O[C@@H]5O[C@H](CO)[C@H](O)[C@H](O)[C@H]5O)C(C)(C)C4CC[C@]21C)O[C@H]3O (stereo partly drawn) |  |  |  |  |  | inactive [at 9.52 µM] | -7.28% [at 9.73 µM] (inactive) | 0.937% [at 11.6 µM] (inactive) | 163% [at 11.5 µM] (inactive) | 2.33% [at 11.6 µM] (inactive) | 
O=C1COC2(CCN(S(=O)(=O)c3ccc(-c4ccc5cccnc5c4)cc3)CC2)CN1C1CC1 | inactive | inactive | inactive | inactive | inactive |  |  |  |  |  | 
NC(=O)C1=CC2C3C=CC2C(OC3=O)O1 (stereo not drawn) | inactive | inactive | inactive | 15800 nM (active) | inactive |  |  |  |  |  | inactive
CN(c1ccc(NC(=O)Nc2ccccc2)cc1)S(=O)(=O)c1cnn(-c2ccc(F)cc2)c1 | inactive | inactive | inactive | inactive | inactive |  |  |  |  |  | inactive
CC(C)c1cc(-c2ccc(F)c3ccccc23)nc(N)n1 | inactive | inactive | inactive | inactive | inactive |  |  |  |  |  | inactive
COc1cc(/C=C/C(=O)NCCn2c(C(F)(F)F)cc3ccccc32)cc(OC)c1OC | inactive | inactive | inactive | inactive | inactive |  |  |  |  |  | inactive
CC(C)c1ccc(NC(=O)c2cccs2)c(-c2nc3ccccc3[nH]c2=O)c1 | inactive | inactive | inactive | inactive | inactive |  |  |  |  |  | inactive
CCn1c(=O)c(-c2ccc(Cl)cc2Cl)cc2cnc(Nc3ccc(N4CCNCC4)c(F)c3)nc21 | inactive | inactive | inactive | inactive | inactive |  |  |  |  |  | inactive
COc1cc(N2CCC(N)CC2)ccc1Nc1ncc(Cl)c(-c2c[nH]c3ccccc23)n1 | inactive | inactive | inactive | 1890 nM (active) | inactive |  |  |  |  |  | inactive
CC(=O)O[C@@H]1[C@@H](OC(C)=O)[C@H](C)O[C@@H](O[C@H]2[C@@H]3C=CO[C@@H](O[C@@H]4O[C@H](CO)[C@@H](O)[C@H](O)[C@H]4O)[C@@H]3[C@@]3(CO)O[C@@H]23)[C@@H]1OC(=O)/C=C/c1ccccc1 | inactive | inactive | inactive | inactive | inactive |  |  |  |  |  | inactive
CCCN(CCc1ccsc1)C1CCc2c(O)cccc2C1 (stereo not drawn) | inactive | inactive | inactive | inactive | inactive |  |  |  |  |  | inactive
O=c1[nH]c2ccccc2n1CCN1CCN(c2cccc(C(F)(F)F)c2)CC1 | inactive | inactive | inactive | inactive | inactive |  |  |  |  |  | inactive
Cc1c(C(=O)Nc2ccc(N3CCC(N4CCOCC4)CC3)c(C#N)c2)cnn1-c1ccc(Cl)cc1 | inactive | inactive | inactive | inactive | inactive |  |  |  |  |  | inactive
COc1cccc(-c2cn(-c3ccc(CCN4CCC(O)CC4)cc3)c3ncnc(N)c23)c1 | inactive | inactive | inactive | inactive | inactive |  |  |  |  |  | inactive
C[C@H](CN(C)C)Oc1nc(Nc2cc3cccc(Cl)c3cn2)cnc1C#N | inactive | inactive | inactive | inactive | inactive |  |  |  |  |  | inactive
